# High-throughput results (PubChem)
# KB-V1 cytotox = KB-V1 MDR subline cytotoxicity | KB-V1 MDR cells viability, CellTiter-Glo, 72 h | Potency, µM (doses to about 46.1 µM), actives largely listed as cytotoxic | actives 3.4% (n = 400,000) | AID 1347076; note: % is set by controls: 0 for no effect and ±100 for the full control effect; nearly all actives have a fitted effect of over 60% in size
#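 Following 72 h at 37 degrees C with compound, KB-V1 cell viability was read by CellTiter-Glo luminescence, medium being phenol-red-free DMEM plus 10% FBS; concentration-response parameters came from normalized, curve-fitted qHTS data.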
# HT1080-NT tox = kills 2HG-producing HT-1080-NT fibrosarcoma cells | HT-1080-NT fibrosarcoma viability, CellTiter-Glo ATP luminescence, 48 h | Potency, µM (titrated, usually from 46.1 µM), inactives show at the highest dose activity, negative = less viability, actives largely listed as cytotoxic | actives 1.6% (n = 360,000) | AID 686970;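 note: NT is the 2HG producing partner of a matched IDH1 knockdown line; 0% = DMSO-treated cells and -100% = media-only wells without cells; nearly all actives have a fitted effect of over 55% in size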
#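 750 cells/well, RPMI + 5% FBS; 2 h settle, compound pin-transfer, 48 h at 37 degrees C. CellTiter-Glo 10 min RT, luminescence. Normalized to DMSO and media-only wells.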
# HT1080 IDH1KD tx = kills HT-1080 cells with IDH1 knockdown | HT-1080 IDH1 knockdown viability, ATP luminescence, 48 h | Potency, µM (top dose mostly 46.1 µM), for inactives: at the top dose activity, negative = toxicity, hits mostly cytotoxic | actives 2% (n = 360,000);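 note: 0% = DMSO wells and -100% = cell-free medium wells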
#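 CellTiter-Glo luminescence after 48 h compound exposure at 37 degrees C of IDH1-knockdown HT-1080 cells in 5% FBS RPMI. %Activity scaled between DMSO wells and cell-free media wells, with curves fitted and assigned curve classes.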
# MCF10A rerep = induces DNA re-replication in MCF 10a normal breast cells; AID 624296; MCF 10A DNA re-replication, Hoechst nuclear intensity, 48 h; actives 2.9% (n = 350,000); Potency, µM (titrated, usually from 46.1 µM), inactives show at the highest dose activity, positive = re-replication, usual class: activators; note: % of control where 0% means no effect; nearly all actives have a fitted effect of over 50% in size
# SW480 rereplic = DNA re-replication induction in SW480 cells. SW480 DNA re-replication, Hoechst DNA content imaging, 48 h. Potency, µM (series often up to 46.1 µM), for inactives: top-dose re-replication activation, hits mostly activators. actives 1.8% (n = 340,000). AID 624297; note: % of control where 0% means no effect; nearly all actives have a fitted effect of over 55% in size
#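 Readout is total intensity of Hoechst-stained nuclei, excited at 405 nm and collected at 500-530 nm. Compound treatment lasted 48 hr at 37 C in 5% CO2 before staining.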
# KB-3-1 tox = KB-3-1 parental cell cytotoxicity. actives 1.4% (n = 400,000). Potency, µM (doses to about 46.1 µM), hits mostly cytotoxic. KB-3-1 viability, CellTiter-Glo ATP luminescence, 72 h; note: % is set by controls: 0 for no effect and ±100 for the full control effect; nearly all actives have a fitted effect of over 60% in size
#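 Screening of KB-3-1 cells (DMEM, 10% FBS, phenol-red free) ran from lowest to highest compound concentration; after 72 h at 37 °C viability was read luminescently and curves fitted.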
# * marks the source's active call; other numbers are inactive results; i = inactive; u = inconclusive; x = no result given; [ ] = dose if it differs, or a comment. Most compounds without a hit are left out; they make up all but 8% or so of the library. Calls come from the whole dose curve; as a rule, active = well fitted curve in the direction sought with a large enough effect; inconclusive = small, poorly fitted or top-dose-only effect, or another doubt; inactive = no such curve, though single readings can be large; an effect the other way counts as inactive or inconclusive. Potency is the fitted concentration of half-maximal effect.
SMILES,KB-V1 cytotox,HT1080-NT tox,HT1080 IDH1KD tx,MCF10A rerep,SW480 rereplic,KB-3-1 tox
N#C/C(=C\c1cn(Cc2ccc(F)cc2)c2ccccc12)C(=O)NCc1ccco1,i,u,u,-1.5%,u,i
COc1ccc2cc(CN(CC3COCCO3)S(=O)(=O)c3ccccc3)c(=O)[nH]c2c1 (configuration not stated),i,-4.3%,7.5%,-0.7%,-5.1%,i
CCN(CC)c1cc(C)c2cc(NC(=O)c3cc(OC)cc(OC)c3)ccc2n1,i,x,x,x,x,i
COc1cc(C(=O)N2CCN(S(=O)(=O)c3cccs3)CC2)cc(OC)c1C,i,-0.5%,-0.8%,-1.8%,-9.3%,i
Cc1ccn2c(Cc3ccccc3)c(-c3ccccc3)nc2c1,i,2.5%,5.7%,x,x,i
CC[C@]12C(=O)N(C)C[C@H]([C@@H]3C(=O)N(Cc4ccccc4)C(=O)[C@@H]31)N2C(=O)c1ccc(C(F)(F)F)cc1,i,20.0%,6.7%,28.5%,12.7%,i
ONC(=Nc1cccc(C(F)(F)F)c1)c1cccnc1,i,-5.6%,-2.9%,-0.3%,4.7%,i
O=C(O)C1CCCCC1C(=O)Nc1ccc(OCc2ccccc2)cc1 (configuration not stated),i,-2.4%,-13.6%,u,2.3%,i
Nn1c(Cc2cccc3ccccc23)nnc1SCc1c(F)cccc1Cl,u,1.8%,0.2%,17.7%,2.9%,i
CCOC(=O)c1cc(CC)sc1/N=C/c1c(O)ccc2ccccc12,i,-29.3%,18.4µM*,u,-1.5%,u
CCOC(=O)c1c(C)[nH]c(C(=O)OCC(=O)Nc2cc(C)ccc2OC)c1C,u,-1.9%,-0.2%,u,-14.1%,i
CCC(c1nc2ccccc2c(=O)n1-c1nc2ccccc2s1)N1C(=O)c2ccccc2C1=O (configuration not stated),3.66µM*,-7.4%,-7.4%,-50.0%,7.31µM*,u
CC(=O)OC(C)(C)/C=C/C(=O)[C@](C)(O)C1[C@H](O)C[C@@]2(C)C3CC=C4C(C=C(O[C@@H]5O[C@H](CO)[C@@H](O)[C@H](O)[C@H]5O)C(=O)C4(C)C)[C@]3(C)C(=O)C[C@]12C (some centres not stated),u,u,23.1µM*,5.17µM*,0.92µM*,u
CSC1=N/C(=C/c2cccnc2)C(=O)N1Cc1ccccc1,i,3.9%,-0.7%,-0.2%,10.3%,i
COc1ccc(-c2cc(C(=O)N3CC4(C)CC3CC(C)(C)C4)no2)cc1OC (configuration not stated),20.6µM*,7.5%,-2.0%,u,-5.7%,i
Cc1c(Cc2ccccc2)c(=O)oc2c(C)c(OC(C)C(=O)N[C@@H](Cc3ccccc3)C(=O)O)ccc12 (some centres not stated),i,-4.0%,-12.5%,-0.5%,u,i
CC(=O)N(C1=C(N2CCOCC2)C(=O)c2ccccc2C1=O)c1ccc(C(=O)O)cc1,i,-11.9%,-4.3%,u,4.11µM*,i
CC(C)(C)OC(=O)NCCCCCc1cn([C@@H](CO)C(=O)NCCCCCCCCCCC(=O)N2CCN(C(=O)OC(C)(C)C)CC2)nn1,i,16.4µM*,16.4µM*,u,-1.5%[9.22 µM],u
CCOC(=O)C/C(=N\Nc1ncnc2ccccc12)c1ccccc1,16.4µM*,-17.8%,1.4%,28.1%,-3.7%,i
COc1ccc2c(c1)OC[C@H]1[C@H]2N2C(=O)c3cc(OC)c(OC)cc3NC(=O)[C@@]2(C)[C@H]1c1ccccc1,u,u,u,18.4µM*,20.6µM*,i
COc1ccccc1N1C(=O)c2cccc3c(C(=O)O)ccc(c23)C1=O,i,3.1%,13.3%,1.9%,-9.6%,i
COc1ccc(Cl)cc1N1C(=O)/C(=C/c2sccc2C)N=C1SCC(=O)NC1CC1,i,-20.2%,-20.5%,u,u,u
CCc1cc(CC)c(/C=N/NC(N)=O)c(CC)c1,i,-0.9%,-1.8%,0.4%,1.9%,i
O=C(Nc1ccccc1N1CCCCC1)c1cccc([N+](=O)[O-])c1,u,-1.4%,-1.0%,-2.6%,2.6%,i
O=C(N/N=C/c1cccc([N+](=O)[O-])c1)c1cccs1,u,6.8%,5.7%,1.0%,-3.3%,i
SMILES,KB-V1 cytotox,HT1080-NT tox,HT1080 IDH1KD tx,MCF10A rerep,SW480 rereplic,KB-3-1 tox
c1ccc2c(c1)CCc1c(-c3ccncc3)n[nH]c1-2,14.6µM*,6.4%,0.0%,17.5%,-12.9%,13µM*
Cc1ccc(C)c(S(=O)(=O)N2CCCOC2CNC(=O)C(=O)NCc2ccco2)c1 (configuration not stated),23.1µM*,-8.7%,-8.6%,-1.3%,8.3%,u
Cc1cn2c(=O)cc(COc3cccc(NC(=O)c4cccc(F)c4)c3)nc2s1,i,x,x,x,x,i
COc1ccccc1N1CCN(/N=C/c2ccc(C(=O)O)cc2)CC1,i,2.1%,4.0%,0.4%,-3.2%,i
CN(C)S(=O)(=O)c1ccc2nnn(OCC(=O)NC34CC5CC(CC(C5)C3)C4)c2c1,3.66µM*,0.5%,1.2%,22.4%,-1.2%,i
O=C(NN=C1CCCC1)c1[nH]c2ccc(Cl)cc2c1-c1ccccc1,u,u,11.6µM*,2.91µM*,u,i
CCCCOc1ccc(CN=C(N)N)cc1Cl,i,u,u,u,19.5%,u
Cc1cccc(Oc2cc([N+](=O)[O-])cc3c2C(=O)Nc2ccccc2O3)c1,2.59µM*,-2.5%,-22.9%,u,3.9%,u
Cc1ccc(-n2[nH]c(C)c(/C=N/Nc3ccc([N+](=O)[O-])cc3[N+](=O)[O-])c2=O)cc1C,13µM*,u,20.6µM*,14.6µM*,1.6%,u
Cc1cc(Br)cn2c(Cc3ccsc3)c(-c3ccco3)nc12,i,16.4µM*,23.1µM*,x,x,i
COc1ccc(-n2cc(-c3ccccc3)[n+]3c2CCCCC3)cc1,i,u,u,22.9%,u,u
O=C(NCc1ccc(-c2nc3ccccc3s2)cc1)c1ccco1,23.1µM*,9.0%,7.2%,4.7%,-66.2%,i
Cc1nc2ccccc2c2nc(NC(=O)Cc3ccccc3)nn12,18.4µM*,2.7%,0.6%,22.2%,2.7%,u
CCOc1ccc(CO/N=C/c2c(C)[nH]c(=O)[nH]c2=O)cc1,i,6.6%,9.6%,u,-7.7%,i
CC(C)(C)NS(=O)(=O)c1ccc(NC(=O)C2CCCCC2)cc1,i,-10.1%,-16.8%,9.3%,7.4%,i
Cc1[nH]n(-c2cccc3ccccc23)c(=O)c1/C=N/NC(=O)c1cccc([N+](=O)[O-])c1,3.26µM*,u,u,u,u,u
CCN1c2ccccc2NC2N=C(OC)C(c3ccccc3)C21 (configuration not stated),u,11.2µM*,8.91µM*,u,16.4µM*,i
CCCCn1c(N)c(N(CCOC)C(=O)c2ccc(C)o2)c(=O)[nH]c1=O,i,3.5%,1.2%,1.8%,3.3%,i
O=C(O)c1[nH]c2ccc(Cl)cc2c1CC(=O)N1CCN(c2ccccc2)CC1,i,-2.8%,-0.8%,3.1%,-3.5%,i
